Reference: PubChem BioAssay (EPA / NIEHS)
Records with an inconclusive call do not appear. Activity calls are given as the source filed them. Rule for the calls: active = hit-call score of the fitted dose curve at least 0.9, where 1 is the maximum; inconclusive = response in the unintended direction; inactive = score below 0.9.

Biological target: Ratio of Nucleoli Translocation and Cytoplasm, AR (gene 367) (UniProt P10275)
Assay: UPITT_HCI_U2OS_AR_TIF2_Nucleoli_Cytoplasm_Ratio_Antagonist: University of Pittsburgh U2OS Androgen Receptor-Transcriptional Intermediary Factor 2 (AR-TIF2) Antagonism High Content Imaging Assay for Ratio of Nucleoli Translocation and Cytoplasm (AID 2283999);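 note: antagonists lower the DHT-driven ratio of nucleolar to cytoplasmic red signal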
Source text: UPITT_AR_TIF2_PPIB is a cell-based, high-content imaging assay that uses U2OS, a human osteosarcoma cell line, expressing a human androgen receptor fused to red fluorescent protein and the coactivator TIF2 fused to green fluorescent protein. UPITT_HCI_U2OS_AR_TIF2_Nucleoli_Cytoplasm_Ratio_Antagonist is one of four assay components measured from the UPITT_AR_TIF2_PPIB assay. It is designed to make measurements of the ratio of red fluorescence localized in the nucleolar region of the cell nucleus to red fluorescence localized in the cytoplasm as detected with high-content fluorescent imaging.Data from the assay component UPITT_HCI_U2OS_AR_TIF2_Nucleoli_Cytoplasm_Ratio_Antagonist was analyzed into 1 assay endpoint. This assay endpoint, UPITT_HCI_U2OS_AR_TIF2_Nucleoli_Cytoplasm_Ratio_Antagonist, was analyzed in the positive analysis fitting direction relative to DHT as the baseline of activity. Using a type of binding reporter, measures of receptor for loss-of-signal activity can be used to understand the binding at the pathway-level as it relates to the gene AR.
Daughter plates containing 2 uL of 10 mM compounds in DMSO were prepared and replicated from the 384-well Library of Pharmacologically Active Compounds (LOPAC) master plates using the Bravo outfitted with a 384-well transfer head. Aluminum adhesive plate seals were applied with an Abgene Seal-IT 100 (Rochester, NY) plate sealer, and the plates were stored at -20 C in a Matrical MatriMinistore (Spokane, WA) automated compound storage and retrieval system. For screening, LOPAC daughter plates were withdrawn from -20C storage, thawed to ambient temperature, centrifuged 1-2 min at 50 g, and the plate seals were removed before the transfer of 98 uL of serum-free tissue culture medium (SFM) into wells using the BioTek Microflo liquid handler (BioTek, Winooski, VT) to generate a 200 uM intermediate stock concentration of library compounds (2.0% DMSO). The diluted compounds were mixed by repeated aspiration and dispensation using a 384-well P30 dispensing head on the Evolution P3 (EP3) liquid handling platform (PerkinElmer, Waltham, MA) and then 5 uL of diluted compounds was transferred to the wells of assay plates. In the LOPAC screen, compounds were individually tested at a final concentration of 20 uM (0.2% DMSO). After the diluted compounds had been transferred from the daughter plates to the primary HCS assay plates, aluminum adhesive plate seals were applied and the diluted daughter plates were stored frozen at -20C. To confirm active compounds identified in the primary screen, we withdrew the LOPAC daughter plates containing the 200 uM intermediate concentration of library compounds (2.0% DMSO) from -20C storage, thawed them to ambient temperature, centrifuged them for 1-2 min at 50 g, and removed the plate seals. A work list was generated to direct the Multiprobe Janus liquid handling platform (PerkinElmer) to cherry pick 75 uL from the wells of the diluted daughter plates that were flagged active in the primary screen and to reformat these into a 384-well plate hit confirmation daughter plate. Five microliters of primary HCS active compounds was then transferred into triplicate wells of assay plates using a 384-well P30 dispensing head on the Evolution P3 (EP3) liquid handling platform (PerkinElmer). […] Daughter plates containing 2 uL of the serially diluted compounds in DMSO were prepared and replicated from the 384-well serial dilution master plates using the Bravo outfitted with a 384-well transfer head. Aluminum adhesive plate seals were applied and plates were stored at -20C. For testing in the bioassays, daughter plates were withdrawn from -20C storage, thawed to ambient temperature, centrifuged for 1-2 min at 50 g, and the plate seals were removed before the transfer of 38 uL of SFM into wells using the BioTek Microflo liquid handler (BioTek) to generate an intermediate stock concentration of library compounds ranging from 1.95 to 500 uM (5.0% DMSO). […]

Ratio of Nucleoli Translocation and Cytoplasm, AR (gene 367), sequence (P10275 whole entry, looked up): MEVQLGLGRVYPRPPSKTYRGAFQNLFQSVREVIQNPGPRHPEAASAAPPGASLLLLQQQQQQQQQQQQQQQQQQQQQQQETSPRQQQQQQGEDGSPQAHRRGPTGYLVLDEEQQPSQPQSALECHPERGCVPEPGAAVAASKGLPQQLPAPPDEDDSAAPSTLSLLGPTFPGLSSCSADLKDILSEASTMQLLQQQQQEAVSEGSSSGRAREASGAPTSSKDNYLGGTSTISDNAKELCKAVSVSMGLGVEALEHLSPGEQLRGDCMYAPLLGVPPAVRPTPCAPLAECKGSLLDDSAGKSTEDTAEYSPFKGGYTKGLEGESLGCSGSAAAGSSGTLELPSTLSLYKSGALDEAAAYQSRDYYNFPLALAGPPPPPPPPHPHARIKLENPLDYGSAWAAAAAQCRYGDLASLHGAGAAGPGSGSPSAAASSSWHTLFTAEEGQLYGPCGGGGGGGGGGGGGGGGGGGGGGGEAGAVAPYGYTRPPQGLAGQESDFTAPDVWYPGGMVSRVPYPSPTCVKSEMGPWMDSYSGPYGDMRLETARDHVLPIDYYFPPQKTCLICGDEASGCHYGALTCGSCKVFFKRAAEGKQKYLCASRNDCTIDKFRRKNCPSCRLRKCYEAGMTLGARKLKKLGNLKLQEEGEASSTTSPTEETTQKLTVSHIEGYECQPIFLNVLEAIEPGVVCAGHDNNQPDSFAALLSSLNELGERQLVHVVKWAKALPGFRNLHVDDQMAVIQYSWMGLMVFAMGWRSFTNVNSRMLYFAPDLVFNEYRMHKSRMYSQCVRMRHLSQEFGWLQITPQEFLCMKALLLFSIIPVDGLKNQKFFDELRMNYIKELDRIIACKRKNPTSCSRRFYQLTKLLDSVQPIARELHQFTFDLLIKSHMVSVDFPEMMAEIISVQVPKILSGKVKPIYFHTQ

| SMILES | outcome | AC50 |
| --- | --- | --- |
| COCC(C)OCC(C)OCC(C)O (configuration not stated) | inactive | – |
| CCCCCCCCCC(=O)O | inactive | – |
| CN(C)c1ccc(C(=C2C=CC(=[N+](C)C)C=C2)c2ccc(N(C)C)cc2)cc1 | – | 2.66 µM (active) |
| CCCCOC(=O)c1ccc(O)cc1 | inactive | – |
| NC(=O)c1nc(-c2cccc(-c3cc(F)ccc3OCC(F)(F)C(F)(F)F)c2)n[nH]1 | inactive | – |
| O=c1c(-c2ccc(O)cc2)coc2cc(O)cc(O)c12 | inactive | – |
| CCN(Cc1cccnc1)C(=O)c1cccc(Cl)c1[C@]1(C)C(=O)N(Cc2ccc(OC)cc2OC)c2ccc(Cl)cc21 | inactive | – |
| COc1cc(C(=O)NC2CCN(C)CC2)ccc1Nc1ncc2c(n1)N(C1CCCC1)CC(F)(F)C(=O)N2C | inactive | – |
| O=C(O)Cn1c(=O)n(Cc2ccc(Br)cc2F)c(=O)c2ccc(Cl)cc21 | inactive | – |
| Oc1ccc2ccccc2c1 | inactive | – |
| CN(C[C@@H](CC[N+]12CCC(C3CCCCC3)(CC1)CC2)c1ccc(Cl)c(Cl)c1)C(=O)c1cc(C(F)(F)F)cc(C(F)(F)F)c1 | – | 29.6 µM (active) |
| OCCO | inactive | – |
| NCc1cccc(C2CCN(C(=O)c3ccc(C#Cc4ccccc4F)o3)CC2)c1 | – | 27.2 µM (active) |
| Cc1ccc(C(C)C)cc1 | inactive | – |
| Cc1c2ccccc2c(C)c2c1ccc1ccccc12 | inactive | – |
| O=C(Nc1ccc(Cl)cc1)Nc1ccc(Cl)c(Cl)c1 | inactive | – |
| CCCC(=O)OCCC(C)C | inactive | – |
